Several values for one entry are separate records, joined by “and”; a condition that tells them apart may be missing. Equal values may be shown once. In all, about 350,000 compounds went through this assay and about 31,000 (8.9%) were called active. Roughly 15% stayed inconclusive and do not appear here. The call rests on the fitted dose curve; in most records, active means well fitted inhibition curve with a large enough effect; inconclusive means small, poorly fitted or top-dose-only effect; inactive means no such curve, though single readings can be large or run the other way. Many of the other results were omitted from the sample, so actives are more common in it than they were. Some compounds were tested as several samples or in several runs, with calls that do not always agree.
target: Histone-lysine N-methyltransferase EHMT2 (Homo sapiens) (UniProt Q96KQ7); assay: qHTS Assay for Inhibitors of Histone Lysine Methyltransferase G9a; settings: G9a H3K9 monomethylation, AlphaScreen, 2 h; series mostly up to 59 µM; activity, negative = inhibition: at the top concentration; further: nearly all actives have a fitted effect of over 75% in size
Procedure, shortened: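 G9a (20 nM) preincubated 15 min RT with compounds, then 500 nM biotinylated H3K9 peptide and 20 uM SAM added; 2 h RT reaction. Monomethyl-H3K9 product detected by AlphaScreen with anti-H3K9me1 antibody, streptavidin donor and anti-rabbit IgG acceptor beads.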
On the % scale 0 is the no-effect control and ±100 the full control effect; potency means the concentration at half of the fitted maximal effect.

Sequence of Histone-lysine N-methyltransferase EHMT2 (Homo sapiens) (Q96KQ7 913-1193 limits assumed): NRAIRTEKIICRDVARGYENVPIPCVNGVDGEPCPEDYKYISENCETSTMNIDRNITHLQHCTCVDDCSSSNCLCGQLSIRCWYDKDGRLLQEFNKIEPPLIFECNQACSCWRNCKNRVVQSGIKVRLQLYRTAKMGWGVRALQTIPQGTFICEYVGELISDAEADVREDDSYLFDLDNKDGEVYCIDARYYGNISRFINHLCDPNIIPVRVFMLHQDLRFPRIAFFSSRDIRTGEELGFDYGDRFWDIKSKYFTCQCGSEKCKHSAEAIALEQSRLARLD

activity, negative = inhibition, inactive:
Cc1ccc(NC(=O)CCNC(=O)c2ccc([N+](=O)[O-])cc2)cc1S(=O)(=O)N1CCOCC1 -13.1% [at 12.7 µM]
CCOC(=O)c1c(S(=O)(=O)NCC(=O)Nc2ccc(Cl)c(C(F)(F)F)c2)c(C)n(C)c1C -3.36%
COc1cc(CCC(=O)N2CCN(c3ccccc3Cl)CC2)cc(OC)c1OC -9.07% [at 102 µM]
Cc1occc1C(=O)Nc1nnc(-c2ccncc2)s1 -37.1% [at 12.7 µM]
Cc1cccc(CC(=O)Nc2cccc(-c3cn4cccnc4n3)c2)c1 0.135%
O=C(N[C@@H](Cc1c[nH]c2ccccc12)C(=O)O)OCC1c2ccccc2-c2ccccc21 -0.61% [at 0.501 µM]
COc1ccc(C(=O)N(Cc2ccc(N(C)C)cc2)C2CCS(=O)(=O)C2)cc1 (centres undefined) -2.24% [at 102 µM]
Cc1ccc2oc(=O)c3cnn(CC(=O)N4CCN(c5cccc(Cl)c5)CC4)c3c2c1 -0.798%
CCn1cc(CCC(=O)NCc2ccc(F)cc2)c2ccccc21 -11% [at 102 µM]
CC(Cc1ccccc1)C(=O)N(C)Cc1ccccc1 (centres undefined) -4.83% [at 102 µM]
Cc1ccc(S(=O)(=O)N(Cc2nc(-c3ccc(Cl)cc3)no2)C2CCCCC2)cc1 19%
Cc1onc(-c2ccccc2)c1C(=O)Nc1ccccc1C#N 14.5% [at 102 µM]
COc1ccc(C(=O)NCc2ccc(Cl)cc2)cc1S(=O)(=O)N1CCCC1 -2.17% [at 12.7 µM]
CCCN(CC1CC1)C(=S)NC(=O)c1ccccc1Br -20%
O=C(CSc1nc2ccc(Nc3nc(N4CCOCC4)nc(N4CCOCC4)n3)cc2s1)NCc1ccco1 3.15%
O=C(c1ccccn1)c1ncc(C(F)(F)F)cc1Cl 22.6% [at 102 µM]
CC(=O)Nc1ccc2nc(SCCOc3cc(C)cc(C)c3)sc2c1 -9.85%
CC(O)c1ccc(OCCN(C)c2ccccn2)cc1 (centres undefined) -1.26% [at 2.33 µM]
CCn1c(SCC(=O)NCC2CCCO2)nc2ccccc21 (centres undefined) 19.8% [at 12.7 µM]
Cc1ccc(NC(=O)Cc2ccc(NC(=O)N3CCCCc4ccccc43)cc2)cc1 -7.06%
Cc1ccc(C(=O)Nc2c(C(=O)NC(C)(C)C)oc3ccccc23)cc1 10.2%
CCOC(=O)c1ccc(NC(=O)CC2C(=O)N(c3cccc(OC)c3)C(=O)N2C2CCCCC2)cc1 (centres undefined) -29%
COC(=O)c1ccccc1OCC(=O)N1CCN(c2ccc(Cl)cc2)CC1 3.66% [at 12.7 µM]
Cc1ccc2nnn(Cc3cccc(C(C)(C)C)c3O)c2c1 15.4% [at 2.33 µM]
Cc1nc(SCC(=O)Nc2ccc(C(=O)O)cc2)n[nH]1 6.19%
CC1CCCCN1Cc1c(O)ccc2c(=O)c(-c3cccc(Cl)c3)c(C(F)(F)F)oc12 (centres undefined) -1.19%
Cc1ccc(C)c(N2CCN(C(=O)CN3C(=O)COc4ccc(S(=O)(=O)N5CCCCCC5)cc43)CC2)c1 1.44%
CCOc1ccc(NC(=O)C2CC(=O)N=C(N)S2)cc1 (centres undefined) -39.6%
COc1cccc(NC(=O)CCNS(=O)(=O)c2ccc3c(c2)oc(=O)n3C)c1 1.31% [at 0.0925 µM]
Cc1c(C)c2ccc(OCC(=O)N3CCC(C(=O)O)CC3)c(C)c2oc1=O -7.73% [at 102 µM]
Cc1cc(C)c(NC(=O)CN2CCCCCC2)c(C)c1 41.6% [at 0.501 µM]
COc1cc(C=O)c(Br)cc1OCC(=O)NCc1ccccc1 -3.38% [at 102 µM]
CC1CCCCN1CC(=O)NCc1ccc2c(c1)OCO2 (centres undefined) 8.12% [at 12.7 µM]
Cc1cnc(CN(C)C(=O)CC2C(=O)NCCN2Cc2cccc(F)c2F)[nH]1 (centres undefined) -5.82% [at 102 µM]
O=C(CSc1nnc(COc2ccc(Cl)cc2)n1Cc1ccco1)N1CCNC1=O -16.3% [at 0.501 µM]
COc1ccc(/C=N/NS(=O)(=O)c2ccc(NC(C)=O)cc2)cc1 0.351% [at 102 µM]
CCOc1ccc(CNC(=O)c2ccc3nc(CC)c(CC)nc3c2)cc1OC -2.75%
CCn1c(=O)c(=O)n(CC)c2cc(N3CCCCC3)c(NC(=O)c3cccc(F)c3)cc21 -23.6%
CN(C)C(=O)c1nc2ccc(Cl)cn2c1CN1CCN(c2ncccn2)CC1 13.2% [at 102 µM]
COc1ccc(-c2nnc(SCc3cccnc3)o2)cc1 7.22%
Cc1nc2ccccc2n1CC(=O)N/N=C/c1cccnc1 -0.153% [at 102 µM]
Cc1ccccc1C(=O)NCc1nc(-c2ccc(Cl)cc2)no1 12.2%
CC1CN(C(=S)Nc2ccc(Br)cc2Cl)CC(C)O1 (centres undefined) 20.9% [at 102 µM]
CC1CN(c2cc(=O)n(Cc3ccc(F)cc3)c(=O)[nH]2)CC(C)O1 (centres undefined) -5.92% [at 102 µM]
COC(=O)c1ccccc1N=Nc1c(C)[nH][nH]c1=O -41.6% [at 102 µM]
Cc1cccn2c(=O)c3cc(C(=O)NC(C)c4ccccc4)c(=N)n(CCCO)c3nc12 (centres undefined) -1.26%
CCOc1ncccc1C(=O)Nc1ccc(S(=O)(=O)Nc2nc(C)cc(C)n2)cc1 108% [at 12.7 µM]
Cc1ccc2nc(-c3ccncc3)cc(C(=O)Nc3ccc4c(c3)OCCO4)c2c1 -0.816%
Cc1ccn2c(Nc3ccc4c(c3)OCCO4)c(-c3ccc(C)s3)nc2c1 -39.1%
Oc1ccccc1-c1nc2ccc(Cl)cn2c1Nc1ccc2c(c1)OCCO2 1.35%
Cc1nc(Nc2ccc3c(c2)OCCO3)c2nnn(Cc3ccccc3Cl)c2n1 -29.1% [at 102 µM]
Cc1ccc(S(=O)(=O)NCC(=O)Nc2ccc3c(c2)OCCO3)cc1 28.1%
Cc1ccc2nc(-c3cccnc3)c(NC3CCCC3)n2c1 14.7%
Cc1c(-c2cccc(Cl)c2)nc2ccccc2c1C(=O)OCC(=O)N(C)C1CCS(=O)(=O)C1 (centres undefined) 3.46%
Cc1ccc(S(=O)(=O)N2CCC(C(=O)NCCC3=CCCCC3)CC2)cc1C 15.2% [at 0.501 µM]
O=S(=O)(NCCS(=O)(=O)N1CCN(c2ccccc2)CC1)c1ccc(Cl)cc1 -10.1%
CCc1nn(CC(=O)Nc2cc(C)cc(C)c2)c(=O)c2cc3sccc3n12 -17.4%
O=C(COc1cccc2c1CCNC2=O)NC1CCCCC1 8.64% [at 0.501 µM]
CN(C)S(=O)(=O)c1cccc(NC(=S)N/N=C/C(=O)c2ccccc2)c1 75.6%
Cc1ccc(C2(C)NC(=O)N(CC(=O)Nc3ccccc3C(=O)N3CCCCC3)C2=O)cc1 (centres undefined) -31.9% [at 102 µM]
CC(C)=C(NC(=O)c1ccco1)C(=O)NCCc1nc2ccccc2[nH]1 6.16% [at 2.33 µM]
CN(CC(=O)Nc1cccc(F)c1)C(=O)C1CSC2(C)CCC(=O)N12 (centres undefined) -26.8% [at 102 µM]
O=C(COC(=O)c1cc(=O)[nH]c2ccccc12)NCc1cccc(Cl)c1 1.96% [at 12.7 µM]
CCOC(=O)C1CCCN(CC(=O)Nc2cc(C)c3c(=O)oc4ccccc4c3n2)C1 (centres undefined) -12%
COc1ccc2c(CC(=O)OCC(=O)NC(N)=O)coc2c1 -0.798% [at 102 µM]
Cc1cc(/C=C2/SC(=O)N(CC(=O)N3CCCC3)C2=O)ccc1N1CCOCC1 -34.9% [at 102 µM]
CCSc1nnc2c(n1)OC(c1ccc(OCC(=O)O)cc1)Nc1ccccc1-2 (centres undefined) -45.6%
Cc1ccsc1/C=N/n1c(=S)[nH]nc(C)c1=O 5.6%
O=C(O)c1ccccc1-c1ccccc1C(=O)NCCc1ccccc1 15.9% [at 102 µM]
CCc1cccc(C)c1NS(=O)(=O)c1ccc(-c2cc(C)no2)s1 -1.34%
Nc1c(Cl)cc(-c2csc(N3CCCC3c3nc4cc(Cl)c(Cl)cc4n3CCOCCO)n2)cc1Cl (centres undefined) 23.4% [at 102 µM]
CN(CC(=O)Nc1ccc(F)c(F)c1F)C(=O)Cn1cnc2c1c(=O)n(C)c(=O)n2C 25.9% [at 12.7 µM]
O=C(CCNS(=O)(=O)c1ccccc1)NCCSc1ccc(Br)cc1 9.11%
COc1ccc(Cl)cc1NC(=O)C(C)Sc1nc2c(c(=O)[nH]1)CCCC2 (centres undefined) -28.6%
CCc1ccccc1OCCSc1nc(-c2cccs2)nc2cc(=O)[nH]n12 8.02%
O=C1CC[C@H](O)CCN1[C@H](CSc1ccc(Br)cc1)Cc1ccccc1 11.1% [at 2.33 µM]

Potency, inactive and 50.1 µM (active):
Cc1ccc(C(=O)C[n+]2cc(-c3ccccc3)n3c2CCCCC3)cc1

Potency, active:
COc1ccccc1C1/C(=C(/O)c2ccc(OC(C)C)cc2)C(=O)C(=O)N1c1cc(C)on1 (centres undefined) 1.26 µM
Cc1ccc(-c2csc3nnc(SCC(=O)NCc4ccco4)n23)cc1 17.8 µM
Cc1ccc2c(CSc3nncs3)cc(=O)oc2c1 50.1 µM
NS(=O)(=O)c1ccc(NC(=S)NNC(=O)c2cccs2)cc1 8.91 µM
CCOC(=O)c1cnc2c(C)cc(C)cc2c1Nc1ccc(N2CCOCC2)cc1 10 µM
COc1ccc(C2CC(c3cccs3)=NN2c2ccc(F)cc2)cc1OC (centres undefined) 3.98 µM
O=C(Cn1c(=S)nc2ccccn21)N1CCc2ccccc2C1 12.6 µM
CCN(CC)CCN(C(=O)c1ccc(N2C(=O)CCC2=O)cc1)c1nc2cc3c(cc2s1)OCO3 35.5 µM
O=C1NN(c2ccccc2)C(=O)/C1=C/c1ccc(-c2cccc(C(=O)O)c2)o1 39.8 µM
COc1ccc(NC(=O)c2cn(-c3ccccc3)nc2SC)cc1 39.8 µM
CCN1CCN(C(c2cccnc2)c2cc(Cl)c3cccnc3c2O)CC1 (centres undefined) 1.12 µM
COc1cc(/C=N/n2c(C)n[nH]c2=S)ccc1OCc1ccccc1 2.24 µM
CCCCn1c(N)c(N(CC(C)C)C(=O)c2ccc(-n3c(C)ccc3C)cc2)c(=O)[nH]c1=O 56.2 µM
COC(=O)C1=C(C)N(C(C)c2ccccc2)C(=O)/C1=C\c1ccco1 (centres undefined) 35.5 µM
CCOC(=O)c1c(C)oc2nc(C)nc(N3CCN(c4ccc(OC)cc4)CC3)c12 12.6 µM
Cc1ccc(S(=O)(=O)N2CCC(N3CCCCCC3)CC2)cc1 10 µM
C#CCOCCOCCOCCNc1nc(N2CCN(C(=O)[C@H](C(C)C)n3cc(CCO)nn3)CC2)nc(N2CCN(C(=O)[C@H]([C@@H](C)CC)n3cc(CCCN=C(N)N)nn3)CC2)n1 39.8 µM

From PubChem BioAssay AID504332 (National Center for Advancing Translational Sciences (NCATS), 2011)
